Assay results taken from PubChem BioAssay (NCATS).
Inconclusive results are not listed. Activity calls are given as the source filed them. Unless noted, the call rests on the fitted dose curve; in most records, active means well fitted curve in the direction sought with a large enough effect; inconclusive means small, poorly fitted or top-dose-only effect, or another doubt; inactive means no such curve, though single readings can be large; an effect the other way counts as inactive or inconclusive.

Experiments:
[1] = Primary qHTS for inhibitors of La Crosse Virus (LACV) - induced cell death in SH-SY5Y cells (AID 1508616); settings: SH-SY5Y LACV cytopathicity rescue, ATP luminescence, 6 d; series mostly up to 4.29 µM;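 further: top concentration of the series differs between compounds; higher means more rescue of cells from virus-induced death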
In short: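 Luminescent ATP readout (ATPLite 1step, 5 min room temperature) measured rescue from LACV-induced death after 6 days of infection at 0.01 MOI; normalized to infected DMSO wells and uninfected DMSO wells.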

[2] = biological target: Calcium and integrin-binding protein 1 (Homo sapiens) (UniProt Q99828); assay: Primary qHTS for Identification of Calcium Integrin Binding Protein 1 (CIB1) Competitor (AID 1508620); settings: CIB1-GST / FITC-alphaIIb peptide fluorescence polarization; series mostly up to 114 µM;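 further: GST tagged CIB1 binding a fluorescein labelled alphaIIb integrin peptide tracer; top concentration of the series differs between compounds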
Sequence of Calcium and integrin-binding protein 1 (Homo sapiens) (Q99828 whole entry, looked up): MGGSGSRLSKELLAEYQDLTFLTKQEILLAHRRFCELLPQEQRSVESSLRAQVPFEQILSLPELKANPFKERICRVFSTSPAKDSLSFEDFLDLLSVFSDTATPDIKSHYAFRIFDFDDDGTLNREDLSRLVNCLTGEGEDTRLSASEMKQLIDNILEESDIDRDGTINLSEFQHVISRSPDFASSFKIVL
In short: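 CIB1-GST (1 uM final) and compound incubated 15 min at room temperature before adding FITC-alphaIIb peptide tracer (100 nM final). Competition for binding read by fluorescence polarization (ex 480, em 540) after another 15 min at room temperature.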

[3] = A High-Content qHTS Against Drug Library for the Identification of Small Molecules that Inhibit DYT1 Early Onset Primary Dystonia-Associated Cell Pathology (AID 1645839; calls by dose curve); settings: HEK293 Flp-In EGFP-delE TorsinA, punctate imaging, 48 h; series mostly up to 46.1 µM
In short: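 In this high-content image screen, delE TorsinA mislocalization in inducible Flp-In 293 cells is scored as %pathology, with cell count serving as the counterscreen. Compound exposure lasts 48 h under tetracycline induction in reduced-serum medium.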

[4] = biological target: Cytochrome P450 2D6 (Homo sapiens) (UniProt P10635); assay: Cytochrome P450 family 2 subfamily D member 6 (CYP2D6) small molecule antagonists: luciferase biochemical (cell-free) qHTS assay (AID 1645840; active means well fitted curve in the direction sought with a large enough effect in the repeat runs; an effect the other way counts as inactive or inconclusive; further: nearly all actives have a fitted effect of over 55% in size; further: potency means the concentration at half of the fitted maximal effect); settings: P450-Glo CYP2D6 enzyme, luciferin luminescence, 1 h; series mostly up to 57.4 µM
Sequence of Cytochrome P450 2D6 (Homo sapiens) (P10635 whole entry, looked up): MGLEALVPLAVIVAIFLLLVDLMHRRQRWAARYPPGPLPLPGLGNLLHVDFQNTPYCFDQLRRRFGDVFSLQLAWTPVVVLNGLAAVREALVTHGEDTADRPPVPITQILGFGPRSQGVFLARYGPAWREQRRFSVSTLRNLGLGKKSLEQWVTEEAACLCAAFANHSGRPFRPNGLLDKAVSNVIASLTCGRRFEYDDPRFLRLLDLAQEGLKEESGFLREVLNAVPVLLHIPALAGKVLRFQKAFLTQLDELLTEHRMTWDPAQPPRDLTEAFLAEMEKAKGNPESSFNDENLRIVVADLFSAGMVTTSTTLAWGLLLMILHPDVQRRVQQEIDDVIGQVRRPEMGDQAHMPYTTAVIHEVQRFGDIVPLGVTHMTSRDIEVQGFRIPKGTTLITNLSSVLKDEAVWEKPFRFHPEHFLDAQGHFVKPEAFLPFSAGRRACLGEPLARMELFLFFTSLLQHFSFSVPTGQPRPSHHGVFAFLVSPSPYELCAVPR
In short: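 P450-Glo luminescent screen: recombinant CYP2D6 enzyme–proluciferin substrate mix preincubated with compound 10 min at room temperature, then NADPH regeneration added for 1 h at room temperature. Detection reagent added for 20 min; luciferin light read as relative luminescence units.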

[5] = biological target: Cytochrome P450 2C9 (Homo sapiens) (UniProt P11712); assay: Cytochrome P450 family 2 subfamily C member 9 (CYP2C9) small molecule antagonists: luciferase biochemical (cell-free) qHTS assay (AID 1645842; active means well fitted curve in the direction sought with a large enough effect in the repeat runs; an effect the other way counts as inactive or inconclusive; further: nearly all actives have a fitted effect of over 55% in size; further: potency means the concentration at half of the fitted maximal effect); settings: P450-Glo CYP2C9 enzyme assay, luciferin luminescence; series mostly up to 57.4 µM
Sequence of Cytochrome P450 2C9 (Homo sapiens) (P11712 whole entry, looked up): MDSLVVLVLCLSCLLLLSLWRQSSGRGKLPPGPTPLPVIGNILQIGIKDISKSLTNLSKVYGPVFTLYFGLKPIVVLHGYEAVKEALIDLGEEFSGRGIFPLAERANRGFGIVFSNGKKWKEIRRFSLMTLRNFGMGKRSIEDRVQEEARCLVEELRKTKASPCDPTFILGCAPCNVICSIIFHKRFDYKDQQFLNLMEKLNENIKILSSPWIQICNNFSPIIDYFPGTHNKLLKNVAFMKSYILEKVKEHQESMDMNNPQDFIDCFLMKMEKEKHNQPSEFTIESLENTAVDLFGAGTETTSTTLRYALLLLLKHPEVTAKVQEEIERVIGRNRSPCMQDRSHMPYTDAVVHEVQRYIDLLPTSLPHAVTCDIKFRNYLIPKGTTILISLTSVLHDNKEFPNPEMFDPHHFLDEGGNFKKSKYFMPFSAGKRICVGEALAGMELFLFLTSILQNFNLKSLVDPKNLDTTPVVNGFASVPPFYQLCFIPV
In short: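 Luminescence, after 20 min with luciferin detection reagent, reflected CYP2C9 turnover during a 1 h NADPH-driven reaction at 37C. Enzyme-substrate mix contained 0.4% bovine serum albumin and was preincubated with compound 10 min at room temperature.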

[6] = Primary qHTS for inhibitors of nuclear receptor binding SET domain protein 2 (NSD2) in an isogenic RCH-ACV NSD2 p.E1099K mutant (9B) (AID 1645876); settings: RCH-ACV NSD2 E1099K (9B) viability, CellTiter-Glo, 72 h; series mostly up to 44.9 µM; further: nearly all actives have a fitted effect of over 70% in size; further: potency means the concentration at half of the fitted maximal effect
[7] = Primary qHTS for inhibitors of nuclear receptor binding SET domain protein 2 (NSD2) in an RCH-ACV wild type WT cells (2C) (AID 1645877); settings: RCH-ACV (leukaemia line) NSD2 WT (2C) viability, CellTiter-Glo, 72 h; series mostly up to 44.9 µM; further: nearly all actives have a fitted effect of over 70% in size; further: potency means the concentration at half of the fitted maximal effect
[8] = Cytotoxicity counterscreen for inhibitors of SARS-CoV-2 cell entry (AID 1645845; calls by dose curve; further: nearly all actives have a fitted effect of over 50% in size; further: potency means the concentration at half of the fitted maximal effect); settings: cell viability (SARS-CoV-2 entry assay cells); series mostly up to 57.1 µM
In short: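 48 h compound treatment (after 1 h preincubation), HEK293-ACE2 cells, 37 C/5% CO2; ATP luminescence endpoint; normalized to cell wells and media blanks.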

[9] = Primary qHTS to identify inhibitors of SARS-CoV-2 cell entry (AID 1645846; calls by dose curve; further: nearly all actives have a fitted effect of over 45% in size; further: potency means the concentration at half of the fitted maximal effect); settings: SARS-CoV-2 pseudovirus cell entry assay, luminescence; activity change, negative = inhibition: at 57.1 µM (top of the series) unless noted; series mostly up to 57.1 µM
In short: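 Using luciferase-reporting pseudoviruses carrying Wuhan-Hu-1 spike, the screen tracks entry into stably ACE2-expressing cells over 48 hr. Activity is expressed relative to spike particles versus particles lacking any fusion protein.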

[10] = biological target: Calcium and integrin-binding protein 1 (Homo sapiens) (UniProt Q99828); assay: Confirmatory qHTS for Identification of Calcium Integrin Binding Protein 1 (CIB1) Competitor (AID 1508617); settings: CIB1 binding competition assay, biochemical qHTS; series mostly up to 114 µM; further: nearly all actives have a fitted effect of over 65% in size
In short: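 Binding competition between test compounds and fluorescent alphaIIb peptide for 1 uM CIB1-GST is monitored by FP at 480/540 nm. Final compound range is up to 114 uM; unlabeled peptide serves as reference competitor.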

[11] = Primary qHTS for small molecule stabilizers of the endoplasmic reticulum resident proteome: Secreted ER Calcium Modulated Protein (SERCaMP) assay (AID 1508630); settings: SH-SY5Y GLuc-SERCaMP (Gaussia luciferase released on ER calcium loss) secretion, thapsigargin, luminescence; series mostly up to 38.4 µM
In short: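 GLuc-SERCaMP-expressing SH-SY5Y cells, pretreated 16 h with compound, are challenged with thapsigargin to empty ER calcium stores; after 4 h, coelenterazine is added directly to the medium and luminescence is imaged.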

[12] = biological target: Cytochrome P450 3A4 (Homo sapiens) (UniProt P08684); assay: Cytochrome P450 family 3 subfamily A member 4 (CYP3A4) small molecule antagonists: luciferase qHTS assay (AID 1645841; active means well fitted curve in the direction sought with a large enough effect in the repeat runs; an effect the other way counts as inactive or inconclusive; further: nearly all actives have a fitted effect of over 45% in size; further: potency means the concentration at half of the fitted maximal effect); settings: P450-Glo CYP3A4 enzyme assay, luciferin luminescence; series mostly up to 57.4 µM
Sequence of Cytochrome P450 3A4 (Homo sapiens) (P08684 whole entry, looked up): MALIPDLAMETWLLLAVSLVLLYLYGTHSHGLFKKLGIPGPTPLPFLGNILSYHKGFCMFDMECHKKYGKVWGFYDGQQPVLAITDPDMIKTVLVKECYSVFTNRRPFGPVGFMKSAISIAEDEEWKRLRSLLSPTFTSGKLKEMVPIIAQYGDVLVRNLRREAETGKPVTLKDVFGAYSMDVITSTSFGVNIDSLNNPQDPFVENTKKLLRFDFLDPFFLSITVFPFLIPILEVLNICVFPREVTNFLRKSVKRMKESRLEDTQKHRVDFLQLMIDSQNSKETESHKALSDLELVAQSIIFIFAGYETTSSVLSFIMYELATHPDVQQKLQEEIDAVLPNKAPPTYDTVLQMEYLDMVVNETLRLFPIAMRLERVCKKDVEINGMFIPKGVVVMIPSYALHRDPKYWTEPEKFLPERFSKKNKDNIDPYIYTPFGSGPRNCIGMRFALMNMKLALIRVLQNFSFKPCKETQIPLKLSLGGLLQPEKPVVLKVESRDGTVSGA
In short: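 Luminescent CYP3A4 activity readout: compounds plus enzyme-substrate mix 10 min at room temperature, reaction started with NADPH regenerating system for 1 h, stopped with detection reagent, read after 20 min. Ketoconazole served as control.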

[13] = biological target: N-terminal Xaa-Pro-Lys N-methyltransferase 1 (Homo sapiens) (UniProt Q9BV86); assay: Confirmatory qHTS for Inhibitors of N-terminal methyltransferase 1 (NTMT1): MTaseGlo Assay (AID 1645874); settings: NTMT1 enzyme, MTase-Glo SAH luminescence; series mostly up to 204 µM; further: potency means the concentration at half of the fitted maximal effect; nearly all actives have a fitted effect of over 65% in size
Sequence of N-terminal Xaa-Pro-Lys N-methyltransferase 1 (Homo sapiens) (Q9BV86 whole entry, looked up): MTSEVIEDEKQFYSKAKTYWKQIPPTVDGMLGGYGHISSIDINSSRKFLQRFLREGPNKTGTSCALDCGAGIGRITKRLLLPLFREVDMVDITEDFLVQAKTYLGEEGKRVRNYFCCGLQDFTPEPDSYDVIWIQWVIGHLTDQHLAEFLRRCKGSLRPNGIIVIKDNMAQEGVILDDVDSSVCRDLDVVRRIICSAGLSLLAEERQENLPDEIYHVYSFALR
In short: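 Compounds are incubated with 125 nM NTMT1 and 100 uM SAM for 15 min before the SPKRIA peptide (1 uM) starts a 30 min room-temperature methylation. SAH is measured by coupled luciferase luminescence and curves fitted to a Hill equation.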

[14] = Counterscreen qHTS for small molecule stabilizers of the endoplasmic reticulum resident proteome: GLuc-NoTag assay (AID 1508627); settings: Gaussia luciferase NoTag secretion counterscreen, luminescence, thapsigargin 100 nM for final 4 h; series mostly up to 76.4 µM;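 further: SH-SY5Y cells given compound then 100 nM thapsigargin to empty ER calcium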
In short: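 Luminescence of Gaussia luciferase secreted into the medium (coelenterazine, 0.07x final, unlysed cells) was the read-out. Human SH-SY5Y neuroblastoma cells constitutively secreting untagged GLuc received compound for 19 h, then 100 nM thapsigargin for 4 h.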

[15] = Confirmatory qHTS for small molecule stabilizers of the endoplasmic reticulum resident proteome: Secreted ER Calcium Modulated Protein (SERCaMP) assay (AID 1508628); settings: SERCaMP secreted luciferase ER calcium/proteostasis reporter; series mostly up to 76.3 µM;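 further: SH-SY5Y cells given compound 16 h then thapsigargin 100 nM for 4 h; nearly all actives have a fitted effect of over 40% in size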
In short: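 We seeded SH-SY5Y-GLuc-SERCaMP cells, added compounds (three concentrations in the primary run, eleven up to 76.6 uM in confirmation), incubated 16 h, depleted ER calcium with thapsigargin, and read luciferase 4 h later.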

[16] = biological target: Rap guanine nucleotide exchange factor 3 (Homo sapiens) (UniProt O95398); assay: Confirmatory qHTS for antagonist of cAMP-regulated guanine nucleotide exchange factor 3 (EPAC1) (AID 1645880); settings: EPAC1 Rap1B-BODIPY-GDP exchange, fluorescence; series mostly up to 115 µM; further: nearly all actives have a fitted effect of over 55% in size
Sequence of Rap guanine nucleotide exchange factor 3 (Homo sapiens) (O95398 whole entry, looked up): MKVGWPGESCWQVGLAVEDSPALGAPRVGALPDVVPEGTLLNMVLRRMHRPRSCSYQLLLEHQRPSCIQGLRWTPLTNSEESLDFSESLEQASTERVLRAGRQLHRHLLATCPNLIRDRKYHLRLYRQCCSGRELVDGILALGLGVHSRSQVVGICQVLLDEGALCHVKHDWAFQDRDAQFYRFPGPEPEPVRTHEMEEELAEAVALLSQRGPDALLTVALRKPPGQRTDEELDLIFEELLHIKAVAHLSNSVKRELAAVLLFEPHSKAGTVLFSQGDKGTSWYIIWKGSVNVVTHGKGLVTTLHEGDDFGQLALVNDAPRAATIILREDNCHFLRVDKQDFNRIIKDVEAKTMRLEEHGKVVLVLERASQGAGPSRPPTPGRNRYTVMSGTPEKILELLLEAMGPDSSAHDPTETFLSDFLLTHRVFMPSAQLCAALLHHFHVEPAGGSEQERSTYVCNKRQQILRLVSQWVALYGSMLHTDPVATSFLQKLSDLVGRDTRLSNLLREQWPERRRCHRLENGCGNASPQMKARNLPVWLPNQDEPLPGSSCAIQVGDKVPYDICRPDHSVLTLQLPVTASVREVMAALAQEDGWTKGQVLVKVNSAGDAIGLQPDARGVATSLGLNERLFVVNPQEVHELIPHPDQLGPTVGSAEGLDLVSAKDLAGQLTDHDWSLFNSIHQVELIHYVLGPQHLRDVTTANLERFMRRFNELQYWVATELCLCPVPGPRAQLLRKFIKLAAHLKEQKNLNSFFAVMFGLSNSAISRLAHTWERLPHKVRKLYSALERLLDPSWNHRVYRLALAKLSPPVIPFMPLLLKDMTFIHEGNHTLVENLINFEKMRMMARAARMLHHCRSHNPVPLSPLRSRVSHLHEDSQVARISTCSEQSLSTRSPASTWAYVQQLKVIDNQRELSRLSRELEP
In short: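 Nucleotide exchange uses 100 nM EPAC1, 250 nM RAP1B-BODIPY-GDP and 50 uM GDP, with compounds in a concentration-titration series. After 5 min at room temperature, fluorescence (480 nm ex/540 nm em) is read every 5 min for 30 min. Data are normalized to control ATA and DMSO.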

[17] = VSVG counterscreen qHTS to identify inhibitors of SARS-CoV-2 cell entry (AID 1645847; calls by dose curve; further: potency means the concentration at half of the fitted maximal effect; nearly all actives have a fitted effect of over 65% in size); settings: VSV-G pseudotyped particle entry, luciferase; series mostly up to 57.2 µM
In short: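 Entry of VSV-G pseudotyped particles into human ACE2-expressing HEK293 cells was measured by luciferase luminescence 48 h after infection, with compound added 1 h beforehand.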

CCO[C@H]1O[C@@H]2OC3(C)CC[C@H]4[C@H](C)CC[C@@H]([C@H]1C)[C@@]24OO3
inactive: outcome [1] | Potency [2] | outcome [3] | Potency [4]
active: Potency [5] 15.5 µM | Potency [6] 2.99 µM | Potency [7] 3.35 µM

COc1ccc(CN2CCNCC2)c(OC)c1OC
inactive: outcome [1] | Potency [2] | outcome [3] | Potency [8] | Potency [9] | Potency [6]

Cc1ccc([N+](=O)[O-])[c]2c1[O][Hg]2
active: Potency [4] 0.347 µM | Potency [12] 0.977 µM | Potency [5] 0.436 µM | Potency [9] 5.62 µM | Potency [13] 0.728 µM | Potency [6] 0.0841 µM | Potency [7] 0.168 µM
inactive: Potency [10] | outcome [11]

CCN(CC)C(C)C(=O)c1ccccc1 (stereo not given)
inactive: outcome [1] | outcome [3] | Potency [4] | Potency [5] | Potency [6] | Potency [7]

Cc1c(Cl)c(=O)oc2cc(OP(=O)(OCCCl)OCCCl)ccc12
inactive: Potency [2] | Potency [14] | Potency [15] | Potency [8] | Potency [9]
active: Potency [4] 1.55 µM | Potency [5] 1.23 µM

Clc1ccc(CO/N=C(\Cn2ccnc2)c2ccc(Cl)cc2Cl)c(Cl)c1
inactive: outcome [1] | Potency [2] | outcome [16]

Cc1ccc(N=CN(C)C=Nc2ccc(C)cc2C)c(C)c1
inactive: outcome [1] | Potency [2] | outcome [3] | Potency [5] | Potency [8] | Potency [6] | Potency [7]
-12.8%: activity change, negative = inhibition [9]

CC#C[C@]1(O)CC[C@H]2[C@@H]3C[C@H](C)C4=CC(=O)CC[C@]4(C)[C@H]3CC[C@@]21C
inactive: outcome [1] | Potency [2] | Potency [8]
active: Potency [5] 17.4 µM | Potency [6] 23.7 µM | Potency [7] 15 µM

CCN(Cc1ccc(Cl)nc1)/C(=C/[N+](=O)[O-])NC
inactive: outcome [1] | Potency [2] | outcome [3] | Potency [4] | Potency [5] | Potency [6] | Potency [7]

Clc1ccc(CSC(Cn2ccnc2)c2ccc(Cl)cc2Cl)cc1 (stereo not given)
inactive: outcome [1] | Potency [2]
active: Potency [6] 5.96 µM | Potency [7] 5.96 µM

CCN(CC)Cc1nccn1-c1ccc([N+](=O)[O-])cc1C(=O)c1ccccc1Cl
inactive: outcome [1] | Potency [2] | outcome [3] | Potency [8]
active: Potency [4] 1.95 µM

CCOC(=O)C1(c2ccccc2)CCN(CCc2ccc(N)cc2)CC1
inactive: outcome [1] | Potency [2] | Potency [8] | Potency [6]
active: Potency [4] 1.74 µM

CCc1ccc(C2CCNCC2)cc1
active: Potency [4] 0.347 µM
inactive: outcome [1] | Potency [2] | outcome [3] | Potency [5] | Potency [6] | Potency [7]

CN1C(=O)[C@@H](NC(=O)c2cc3ccccc3[nH]2)N=C(c2ccccc2)c2ccccc21
inactive: outcome [1] | Potency [2] | Potency [4] | Potency [6] | Potency [7]
active: Potency [5] 2.75 µM

CCC1(CC)C(=O)NC(=O)NC1=O
inactive: outcome [1] | outcome [11] | outcome [3] | Potency [4] | Potency [12] | Potency [5]

COP(=O)(OC)OC=C(Cl)Cl
-2.57%: activity change, negative = inhibition [9]
inactive: outcome [1] | Potency [2] | outcome [3] | Potency [4] | Potency [5] | Potency [8] | Potency [6] | Potency [7]

c1ccc2nc(N3CCNCC3)ccc2c1
inactive: Potency [2] | outcome [11] | outcome [3] | Potency [4] | Potency [5] | Potency [6] | Potency [7]

CN(C)CCc1c[nH]c2ccc(O)cc12
inactive: outcome [1] | outcome [3] | Potency [5] | Potency [6] | Potency [7]
active: Potency [4] 31 µM

CCC(=O)C(CCN(C)C)(c1ccccc1)c1ccccc1
-43.2%: activity change, negative = inhibition [9]
inactive: outcome [1] | Potency [2] | Potency [8]
active: Potency [4] 5.49 µM | Potency [17] 3.41 µM

C[C@H](CN1CCOCC1)C(C(=O)N1CCCC1)(c1ccccc1)c1ccccc1
inactive: outcome [1] | Potency [2] | outcome [3] | Potency [6] | Potency [7]
active: Potency [4] 38.6 µM

CCCCCCCCCCCC[N+](C)(C)CCOc1ccccc1
inactive: outcome [1] | outcome [11]
active: Potency [4] 1.74 µM | Potency [8] 20 µM | Potency [6] 1.33 µM | Potency [7] 0.944 µM

ClCc1cccc(Cl)c1
inactive: outcome [1] | Potency [2] | outcome [3] | Potency [5] | Potency [6] | Potency [7]
active: Potency [4] 20.4 µM

Oc1ccc([C@H]2CNCc3c2ccc(O)c3O)cc1O
active: Potency [5] 8.71 µM | Potency [13] 18.3 µM
1.13%: activity change, negative = inhibition [9]
inactive: outcome [1] | outcome [11] | Potency [4] | Potency [8]

CCCCN(CCN(CCCC)C(=O)N1CCOCC1)C(=O)N1CCOCC1
inactive: Potency [8]

O=C(O)CCc1nc(-c2ccccc2)c(-c2ccccc2)o1
inactive: Potency [8]

CCCOC(C(=O)OC1CCN(C)CC1)(c1ccccc1)c1ccccc1
inactive: Potency [8]

OC(CCN1CCCCC1)(c1ccccc1)C1CC2C=CC1C2 (stereo not given)
inactive: Potency [8]

COc1ccc2c3c1O[C@H]1[C@@H](O)C=C[C@H]4[C@@H](C2)N(C)CC[C@@]341
inactive: Potency [2] | outcome [11] | Potency [5]
active: Potency [6] 6.72 µM | Potency [7] 6.72 µM
